aSyn 5UTR act = Activators via SNCA 5'UTR binding, MLPCN; 7.1% of 300,000 active; alpha-synuclein 5'UTR reporter, activators screen; activity score, % (tested at 7.5 µM), hits read low; in the data active = activity score below about -60%
Of the large screens only hits and unclear results are named; the others gave an inactive call. Only a sample is shown.

CCN(CC)C(=S)SCC(=O)c1ccc(Br)cc1	aSyn 5UTR act -110
Cc1cc(C(=O)CN2CCCC(C)C2)c(C)n1-c1ccc(F)cc1 (stereo unspecified)	aSyn 5UTR act -126.3
CCCCNC(=O)CCC(=O)Nc1ccc2nc(N3CCOCC3)cc(C)c2c1	aSyn 5UTR act -87
CCOC(=O)C1CCCN(C(=O)CCC(=O)Nc2ccc3nc(N4CCOCC4)cc(C)c3c2)C1 (stereo unspecified)	aSyn 5UTR act -63
O=C(/C=C/c1cccc(F)c1)c1ccc(N2CCOCC2)cc1	aSyn 5UTR act -80
c1ccc(CSCc2cn3ccsc3n2)cc1	aSyn 5UTR act -175.9
CCOc1ccc(OCc2ccc(C(=O)O)o2)cc1	aSyn 5UTR act -87
COc1cccc(C(=O)NNC(=O)c2ccccc2)c1	aSyn 5UTR act -112.7
Cc1cc(NCCCN)nc(-c2ccccc2O)n1	aSyn 5UTR act -69
COc1ccc(/C(N)=N/OC(=O)c2cccc([N+](=O)[O-])c2)cc1OC	aSyn 5UTR act -96
COc1cccc(/C=C2\Oc3ccc(O)cc3C2=O)c1O	none
COc1ccc(Cn2c(C3CC3)nc3ccc(NC(=O)c4cccnc4)cc3c2=O)cc1	aSyn 5UTR act -176
Cc1cc(C)n2nc(C(=O)Nc3ccc4c(c3)CCC4)nc2n1	aSyn 5UTR act -101
CCOC(=O)N/N=C/c1ccc(N(CC)CC)cc1O	aSyn 5UTR act -432
Brc1ccc2oc(-c3ccn[nH]3)cc2c1	aSyn 5UTR act -175.0
CC(=O)Nc1ccc2nc(-c3cccs3)[nH]c2c1	aSyn 5UTR act -109.9
c1cncc(-c2nc3cc4ccccc4cc3[nH]2)c1	aSyn 5UTR act -79
CC(=O)c1sc(NC(=O)COc2ccccc2)nc1C	aSyn 5UTR act -108.9
S=C(N/N=C/c1ccc(Cl)cc1)N1CCOCC1	aSyn 5UTR act -69
Cc1ccc(Oc2ccc(/C=N/O)cn2)cc1	aSyn 5UTR act -83.2
CN(C)c1ccc(NC(=O)/C=C/c2c(Cl)cccc2Cl)cc1	aSyn 5UTR act -80
CN(C(=O)C1CCOC1)c1nnc(-c2ccccn2)s1 (stereo unspecified)	aSyn 5UTR act -66.8
Cc1cc(Cl)cc2c(N=Nc3ccccc3C(=O)O)c(O)[nH]c12	aSyn 5UTR act -67.6
O=C(N/N=C/c1ccccc1[N+](=O)[O-])c1cccs1	aSyn 5UTR act -125
O=C(N/N=C/c1cccs1)c1cc(-c2cccc3ccccc23)n[nH]1	aSyn 5UTR act -104
Cc1ccc(N=C2NC(=O)/C(=C/c3cccn3C)S2)cc1	aSyn 5UTR act -79.7
CCOc1ccccc1N/C=C(\C#N)c1nc2ccccc2n1C	aSyn 5UTR act -76
CC(NC(=O)c1ccc([N+](=O)[O-])o1)C12CC3CC(CC(C3)C1)C2 (stereo unspecified)	aSyn 5UTR act -168.0
COc1cnc(-c2ccccn2)nc1Oc1ccc(F)cc1F	aSyn 5UTR act -118
CCCCCCC(=O)Nc1ccc(Br)cn1	aSyn 5UTR act -62
CCOc1cccc(C=Nc2cc(C)cc(C)c2O)c1O	aSyn 5UTR act -85
COCCNC(=O)c1ccc2c(c1)ncn2-c1cccc(C)c1	aSyn 5UTR act -75
CCN1CCN(Cc2ccc(NC(=O)c3ccc(C)c(NC(=O)C(=O)c4c[nH]c5ccccc45)c3)cc2C(F)(F)F)CC1	none
COc1ccc(NC(=O)CCOc2ccccc2)cc1	aSyn 5UTR act -126
O=c1cc(CNc2cc(C(F)(F)F)cc(C(F)(F)F)c2)nc2sccn12	none
CS(=O)c1ccccc1-c1nc(-c2cccc(Cl)c2)no1 (stereo unspecified)	aSyn 5UTR act -143.8
Cc1cccc(NCc2nc3ccccc3n2C)c1	aSyn 5UTR act -193
C/C(=N\NC(=O)c1csc(C)c1C)c1ccc(Cl)s1	aSyn 5UTR act -124.9
O=C1c2ccccc2C(=O)C12OC2c1ccc(Cl)cc1 (stereo unspecified)	aSyn 5UTR act -72.2
COc1ccc(C2OC3=C(Nc4cc(C)c(C)cc4N3)C2=O)cc1 (stereo unspecified)	aSyn 5UTR act -98
COc1cc(C=O)ccc1OS(=O)(=O)c1ccccc1[N+](=O)[O-]	aSyn 5UTR act -118.7
CC(=O)c1c(C)oc2ccc(N(C(C)=O)S(=O)(=O)c3ccc(Cl)c([N+](=O)[O-])c3)cc12	none
O=C(Nc1cccc2ccccc12)C12CC3CC(C1)CC(n1cnc([N+](=O)[O-])n1)(C3)C2	none
Clc1nc2ccccc2cc1-c1nnn(-c2ccccc2)n1	aSyn 5UTR act -160.3
Cn1cnc2cc(NC(=O)c3cccs3)ccc21	aSyn 5UTR act -97
COc1ccc(NC(=O)OC(C)C)cc1	aSyn 5UTR act -70
CCCOc1cccc(C(=O)NC(=S)Nc2ccc(N3CCN(C)CC3)cc2)c1	aSyn 5UTR act -68.8
Brc1ccc(-c2csc(/N=C/N3CCCC3)n2)cc1	aSyn 5UTR act -94
Cc1ccc(NC(=S)Nc2cccc3cnccc23)cc1	aSyn 5UTR act -102.3
CSc1ccc(CNc2ccc(C)cc2)cc1	aSyn 5UTR act -149.4
O=C(CS(=O)(=O)c1ccccc1)c1ccc2c(c1)OCCO2	aSyn 5UTR act -132
COc1ccccc1OCC(=O)Nc1nc(C)c(C)s1	aSyn 5UTR act -83.0
O=Cc1cc(-c2ccccc2)[nH]c1-c1ccccc1	aSyn 5UTR act -64.3
Cc1ccc(C(=O)Cn2ncsc2=N)cc1	aSyn 5UTR act -163.7
CC1=C(CC(=O)c2ccccc2)C(=O)c2ccccc2C1=O	aSyn 5UTR act -79.4
c1ccc(CSc2nnnn2-c2ccc3c(c2)OCCO3)nc1	aSyn 5UTR act -71
O=C(Nc1ccccc1)Nc1ccc2snnc2c1	aSyn 5UTR act -147
Cn1cnnc1SCC(=O)Nc1ccc2nc(SCc3ccccc3F)sc2c1	aSyn 5UTR act -163
NNc1ccc(Cl)c(C(=O)O)c1	aSyn 5UTR act -180
Cn1ccsc1=NC(=O)c1cccc(C#N)c1	aSyn 5UTR act -86
CC(C)(CO)NC(=O)c1ccc2c(c1)C(=O)c1ccccc1-2	aSyn 5UTR act -96
O=C(Nc1ccccc1Cl)c1cc(=O)c2ccccc2o1	aSyn 5UTR act -144
Cc1cc(NC(=O)Cc2ccsc2)ccc1Br	aSyn 5UTR act -112
COc1cccc(-c2ccc(SCc3ccccn3)nn2)c1	aSyn 5UTR act -84.1
COC(=O)C1C(=O)c2c([nH]c(C(=O)OC3CCCC3C)c2C)CC1C (stereo unspecified)	aSyn 5UTR act -168
O=C(Nc1cccc(C(F)(F)F)c1)Oc1ccc(Cl)c2cccnc12	none
CSc1cccc(NC(=O)c2cnccn2)c1	aSyn 5UTR act -69
O=C(NNC(=S)Nc1cccc2ccccc12)c1cccc(Br)c1	aSyn 5UTR act -79.1
CCCn1nnc(NC(=O)c2ccc(OC)cc2)n1	aSyn 5UTR act -121.4
Cc1nc2ccccn2c1C(=O)/C=C/c1ccc(F)cc1	aSyn 5UTR act -83.4
COc1ccc(C(=O)O/N=C(\N)c2ccccn2)cc1	none
COc1ccc(-c2cc(-c3cc(OC)ccc3O)[nH]n2)cc1	aSyn 5UTR act -199
O=[N+]([O-])c1ccc(/C=N/Nc2ccccn2)cc1	aSyn 5UTR act -188
Cc1ccc(NC(=O)/C(C#N)=C/c2cccs2)c(C)c1	aSyn 5UTR act -168.8
COc1ccc(-c2cn3cc(Br)cnc3n2)cc1	aSyn 5UTR act -123.2
Cc1ccc(/C(N)=N/OC(=O)COc2ccccc2Cl)cc1	aSyn 5UTR act -95
O=C(NCc1cccs1)c1nc(-c2cccs2)no1	aSyn 5UTR act -100.4
COc1c(C(=O)Nc2ccc(Br)cn2)ccc2ccccc12	aSyn 5UTR act -166.9
Cc1cnc(C(=O)Nc2ccc(N3CCCCC3)cc2)cn1	aSyn 5UTR act -134.8
CN(C)/C=N/c1nc(-c2ccc3ccccc3c2)cs1	aSyn 5UTR act -145
Cc1sc(NC(=O)c2oc3ccccc3c2C)c(C#N)c1C	aSyn 5UTR act -107
CC1CCC2(CC1)NC(=O)N(NC(=O)CCl)C2=O (stereo unspecified)	aSyn 5UTR act -77

Screening data deposited in PubChem BioAssay by Broad Institute.
